WT yeast gro inh – growth inhibition of WT yeast, mitochondrial fusion screen; mitochondrial fusion phenotypic screen, WT strain; inhibition, % at 10 µM; actives 2.1% (n = 190,000); in the data active = inhibition above about 58%; tested in S. cerevisiae
Ins promoter up – MIN6 insulin promoter up-regulation. MIN6 insulin promoter-GFP reporter, high-content imaging; stronger effect = higher value. actives 0.3% (n = 190,000). z-score at 5 µM;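 active = z-score above 3 at 5 µM with at least 500 cells counted in the well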
Lmaj promast – Leishmania major promastigote growth inhibition; Leishmania major promastigotes, resazurin fluorescence viability; inhibition, % at 10 µM; actives 9% (n = 200,000); AID 1063; in the data active = inhibition above about 50%;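 also: promastigotes grown with compound for 44 hours at 28 °C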
KCC2 mod – modulates chloride dependent transport by human KCC2; Q9H2X9; KCC2 cells, thallium flux FluoZin-2 fluorescence; B-score of Tl+ flux slope (higher = more flux/activation; lower = inhibition) at 10 µM; actives 2.2% (n = 190,000); AID 1456;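 active = thallium flux slope and its plate-corrected score both differing from the plate sample mean at a set confidence after two filtering rounds, in either direction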;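 also: slope of fluorescence scaled to starting intensity during 10 to 20 s after thallium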
ROMK mod – modulators of human ROMK potassium channel; Tet-inducible ROMK, thallium flux fluorescence; actives lie on both sides; B-score at 10 µM; actives 2% (n = 130,000); AID 1918;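 active = signal ratio slope over the read window, or its plate-corrected B-score, at least 3 SD from the plate mean, either direction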;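 also: B-score of the F/F0 ratio slope over 7 to 12 s after thallium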
Target sequence (P48048 whole entry, looked up): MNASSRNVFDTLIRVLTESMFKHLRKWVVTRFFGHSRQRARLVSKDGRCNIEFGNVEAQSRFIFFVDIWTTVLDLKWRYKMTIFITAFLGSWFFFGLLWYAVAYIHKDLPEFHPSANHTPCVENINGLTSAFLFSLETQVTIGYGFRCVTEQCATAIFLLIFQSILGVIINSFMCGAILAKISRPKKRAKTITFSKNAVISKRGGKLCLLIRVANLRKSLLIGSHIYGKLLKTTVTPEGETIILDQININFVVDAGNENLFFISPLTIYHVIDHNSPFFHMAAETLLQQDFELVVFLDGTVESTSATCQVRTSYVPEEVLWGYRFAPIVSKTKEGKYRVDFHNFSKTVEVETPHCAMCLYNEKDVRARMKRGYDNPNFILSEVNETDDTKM
INS promoter inh – TRM-6 insulin promoter activity inhibition. TRM-6 cells (human fetal islet line), insulin promoter-eGFP reporter, imaging; reporter expression induced with tamoxifen. actives 0.9% (n = 130,000). inhibition, % at 2 µM. AID 1273;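 active = inhibition above the mean plus 3 SD, with well images judged a real hit on visual review, cut at about 60% in these data, passing the limit was not always enough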
Hits are given with their value; – = inactive; · = no result given. The list is not random: actives were taken first. Their share in the collection is about 12%.

SMILES	WT yeast gro inh	Ins promoter up	Lmaj promast	KCC2 mod	ROMK mod	INS promoter inh
CCOC(=O)c1cnc2ccc(OC)cc2c1NCc1ccccc1	–	–	69	–	–	–
Cc1cccc(CN2CCN(CC(=O)NCCCN3CCN(c4ccc(F)cc4)CC3)C2=O)c1	–	–	95	–	–	–
Cc1nc2ccc(NC(=O)c3cccc(S(=O)(=O)N4CC(C)OC(C)C4)c3)cc2s1 (stereo not drawn)	–	–	98	–	–	–
O=C(Nc1cccnc1Cl)c1ccc(=O)oc1	·	–	·	·	·	·
CCOc1ccc(S(=O)(=O)Nc2nc3ccccc3nc2N2CCN(C)CC2)cc1	–	–	100.3	–	·	·
O=C(CCSc1ccc(Cl)cc1)c1cccs1	–	–	70	–	·	–
CCC(=O)N1CCN(c2nc(-c3ccccc3)c3c(c2C#N)CCCC3)CC1	–	–	76	–	–	–
Cc1cccc2sc(N(CCCN(C)C)C(=O)c3sc4ccccc4c3Cl)nc12	87.5	–	–	–	–	·
CCOC(=O)C1(CCOc2ccccc2)CCN(Cc2cc(OC)c3c(c2)OCO3)CC1	–	–	84	–	·	·
N=c1c2c(n(Cc3ccc(F)cc3)c3c1CCC3)CCC2	66	–	100	·	–	·
COc1ccc(N2CCC(CNC(=O)Nc3cccc(OC)c3)C2)cc1 (stereo not drawn)	·	·	–	–	–	–
Cc1cc2ccccn2c1C(C[N+](=O)[O-])c1ccc(N(C)C)cc1 (stereo not drawn)	–	–	89	–	–	–
Cc1cc(Cl)ccc1N(CC(=O)NCc1ccc2c(c1)OCO2)S(C)(=O)=O	–	–	–	–	–	–
CSc1ccc(CNc2ccccn2)cc1	–	–	–	·	–	–
CCN(CC)c1ccc(NC(=O)c2cc(OC)cc(OC)c2)c(C)c1	–	–	–	–	·	–
NC(=O)CC(NC(=O)c1ccccc1)c1ccc(NC2CCCC2)c([N+](=O)[O-])c1 (stereo not drawn)	·	–	·	–	·	·
Cc1ccc(NC2(C(F)(F)F)N=C(c3ccccc3)NC2=O)nc1 (stereo not drawn)	–	–	–	–	·	·
Cc1cc(C)nc(-n2nc(C)cc2NC(=O)CN2CCc3ccccc3C2)n1	–	–	54	–	·	–
Cc1nc2c(=O)n(-c3ccc(F)cc3F)nc(C)c2s1	·	·	·	–	·	·
CCCN(CCC)CCCNC(=O)CS(=O)Cc1nc(-c2ccc(OC)c(OC)c2)oc1C (stereo not drawn)	71	·	–	·	–	–
Cc1ccc(C(=O)NC(=S)Nc2ccc(S(=O)(=O)N(C)c3ccccc3)cc2)cc1	–	–	–	–	·	–
CCCOc1ccc(CNCCCOCC)cc1OC	–	–	69.8	–	–	·
CCOC(=O)N1CCC(N(CCOC)C(=S)Nc2cccc(SC)c2)CC1	–	·	65	–	–	–
O=S(=O)(c1cccc2nsnc12)N1CCN(C/C=C\c2ccccc2)CC1	–	–	94	–	–	–
O=c1c2ccccc2nc(SCc2ccc([N+](=O)[O-])cc2)n1-c1ccccc1	–	–	54	–	·	–
SMILES	WT yeast gro inh	Ins promoter up	Lmaj promast	KCC2 mod	ROMK mod	INS promoter inh
CC(c1ccccc1)N1CCC(CNC(=S)Nc2cccc(Cl)c2)C1 (stereo not drawn)	–	–	95	–	–	·
O=C1NC(c2ccccc2)=CC(c2ccccc2)N1 (stereo not drawn)	–	–	–	–	–	·
CCc1cc2c(NCCC(=O)O)nc(C)nc2s1	–	–	–	–	·	–
O=C(CN1C(=O)COc2ccccc21)NCCN1CCC(Cc2ccccc2)CC1	–	–	67.0	–	·	–
COc1ccc(N2CCN(C(c3ccccc3OC)c3nnnn3C3CCCC3)CC2)cc1 (stereo not drawn)	–	–	59.3	–	·	·
CC(C)(C)c1ccc(Cn2cnc(-c3ccc([N+](=O)[O-])cc3)c2)cc1	–	–	89	–	–	·
COc1cccc(C(=O)Nc2cccc(C(=O)NCC(C)C)c2)c1	–	–	64	–	–	–
Cc1ccccc1N/N=C/c1sc(=O)n(Cc2cccc(C(=O)O)c2)c1Cl	·	–	·	–	·	·
O=C(Cn1cnc2c(nnn2-c2ccccc2)c1=O)NCc1ccco1	–	–	–	–	·	·
CC(C)(C)n1nnnc1C(c1ccc(C#N)cc1)N1CCCC2(CCCCC2)C1 (stereo not drawn)	–	–	78	–	–	–
COc1ccc(OC)c(NS(=O)(=O)c2ccc(N3CCCC3=O)cc2)c1	–	–	–	·	–	·
O=c1[nH]c(-c2ccc(Cl)cc2)nc2c1cnn2-c1ccccc1	–	–	–	–	·	–
O=C1/C(=C/c2cccnc2)CC/C1=C\c1cccnc1	–	·	82	–	–	–
COc1ccc(-n2nc(C(=O)NCC(=O)NCc3ccco3)c3ccccc3c2=O)c(OC)c1	–	–	–	·	–	–
c1ccc2c(c1)[nH]c1c(N3CCSCC3)ncnc12	–	·	86	·	–	94
O=C(c1ccccc1)c1coc2c1C(=O)c1ccccc1C2=O	–	–	–	–	–	–
CCc1c(O)cc2n(c1=O)-c1ccc(Cl)cc1C2(C)C	–	·	71.1	–	–	–
c1ccc(CNC23CC4CC(CC(C4)C2)C3)nc1	–	–	–	–	–	–
Cc1[nH]nc2c1C(c1ccc(-c3ccc(Cl)cc3)o1)C(C#N)=C(N)O2 (stereo not drawn)	–	–	99.7	–	–	–
COC(=O)c1cc(OC)c(OC)cc1NC(=S)N1CCCC(CO)C1 (stereo not drawn)	–	–	–	–	–	–
COc1ccccc1C(=O)N1CCN(Cc2ccc3c(c2)OCO3)CC1	–	·	–	–	–	–
CCOC(=O)c1c(NC(=S)NC)sc2c1CC(C)(C)SC2	–	–	–	37	·	·
Cc1ccc(-c2nn(C(C)(C)C)c3ncnc(NS(=O)(=O)c4ccc([N+](=O)[O-])cc4)c23)cc1	–	–	–	–	–	·
CCOc1ccc2[nH]c(=O)c(CN(Cc3cccs3)C(CC)c3nnnn3C(C)(C)CC)cc2c1 (stereo not drawn)	–	–	75	–	–	–
CCC(CC)C1C(C#N)=C(N)Oc2n[nH]c(-c3ccccc3)c21 (stereo not drawn)	–	–	–	·	–	·
SMILES	WT yeast gro inh	Ins promoter up	Lmaj promast	KCC2 mod	ROMK mod	INS promoter inh
O=C(CCCc1nc2ccccc2s1)NC1CCOC1=O (stereo not drawn)	–	–	–	–	–	·
Cc1nn(Cc2ccc(C(=O)Nc3ccc(C(=O)OC(C)C)cc3)o2)c(C)c1Cl	–	–	–	–	·	–
Cc1ccc(OCC(=O)Nc2ccc(N3CCOCC3)cc2)cc1	–	–	–	·	·	·
O=C(COC(=O)C1(c2ccccc2)CC1)N1CCN(c2ccc(F)cc2)CC1	–	·	–	·	–	–
CN(C(=O)CSc1nnc(-c2ccco2)o1)C1CCCCC1	–	–	–	·	·	–
CCN(CC)CCCN1CC(O)=C(c2nc3ccccc3s2)C1=N	–	–	–	–	–	66
